Source: PubChem BioAssay
Results filed as inconclusive are left out. Active and inactive are the calls of the source. Unless noted, the limit is not given here; nearly all actives have AC50 up to about 23 µM.

Legend:
[1] = growth inhibition of DIPG glioma cells, dose response, cell-based, SU-DIPG-XIII, MIPE5.0, CellTiter-Glo, qHTS (AID 1347064); settings: SU-DIPG-XIII viability, CellTiter-Glo ATP luminescence;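 as to AC50: cells exposed to compound for 48 hours before the viability read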
[2] = JHH-DIPG-1 glioma cell viability, MIPE5.0 library, CellTiter-Glo luminescence, qHTS (AID 1347067; cut-off not given, nearly all actives have AC50 up to about 26 µM;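 also: cells exposed to compound for 48 hours before readout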); settings: JHH-DIPG-1 glioma viability, CellTiter-Glo ATP luminescence
[3] = SU-DIPG-XXV glioma cell viability, MIPE5.0 library, qHTS (AID 1347068; cut-off not given, nearly all actives have IC50 up to about 30 µM)
[4] = SU-DIPG-VI glioma cell viability, MIPE4.0 library, CellTiter-Glo luminescence, qHTS (AID 1347066; cut-off not given, nearly all actives have AC50 up to about 30 µM;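 also: cells exposed to compound for 48 hours before readout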); settings: CellTiter-Glo ATP luminescence
[5] = sensitizers of A549 cells to miR-34 induction, primary screen, imaging, A549 dox-inducible miR-34, nuclei and caspase counts (AID 1347080;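 active = compounds whose cell count with miR-34 switched on is under 0.7 times the count with it off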); settings: A549 miR-34 inducible, Hoechst nuclei count, 48 h
[6] = survival rescue of mitochondrial mutant cells in low glucose, primary screen, MELAS cybrids, Rieske KO mouse fibroblasts, CellTiter-Glo (AID 1508586;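 active = mean z-score across replicates of 1.96 or higher in either the MELAS or the Rieske mutant cell line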;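 also: z relative to plate mean and SD of compound and empty wells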)

## C=C1[C@H](OC(=O)/C=C(\C)CC)C[C@@H](C(C)C)[C@@H]2[C@H]([C@@H](C)OC(C)=O)C(=O)C[C@@H]12
[1]
  AC50: 18.6 µM (active)
[2]
  AC50: 18.6 µM (active)
[3]
  outcome: inactive

## CCCS(=O)(=O)Nc1ccc(F)c(C(=O)c2c[nH]c3ncc(Cl)cc23)c1F
[1]
  outcome: inactive
[4]
  outcome: inactive
[3]
  outcome: inactive
[5]; stronger effect = lower value, cell number ratio, induced over uninduced
  fold change: 0.766 (inactive)
[5]; measured here: relative caspase fold change +Dox/-Dox
  fold change: 1.15
[5]; measured here: total cells with miR-34 induction, stronger effect = lower value
  cell count: 4220
[5]; measured here: total cells without miR-34 induction
  cell count: 5520
[6]; MELAS cybrid survival, CellTiter-Glo 48 h, stronger effect = higher value
  z-score: -0.49 (inactive)
[6]; Rieske KO mouse fibroblast survival, CellTiter-Glo 72 h
  z-score: 0.575

## Cc1ccc(NS(=O)(=O)c2ccc3c(c2)C2C=CCC2C(c2ccc(C(=O)O)cc2)N3)cc1C (stereo not given)
[1]
  outcome: inactive
[2]
  outcome: inactive
[3]
  outcome: inactive
